The values that follow come from the supplement of paper PMC3334620.

The full ranking holds about 33,000 sequences; the median of “E-score (-0.5 to 0.5)” is about -0.054, and the highest 2% start at about 0.39. What follows is part of a selection rich in the highest values, with near analogues and random picks from the rest.

The test concerns the target Ylr278c (UniProt Q05854). In words: PBM E-score (8-mer binding enrichment) (E-score (-0.5 to 0.5)); higher = stronger / more preferred TF binding. As to conditions: protein concentration: 200 nM; construct: GST-DNA-binding domain. Summed up: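 E-scores (a modified Wilcoxon-Mann-Whitney statistic) were assigned by the Universal PBM Analysis Suite to every ungapped eight-base word pooled with its reverse complement. The input came from universal all-10-mer Agilent arrays made double-stranded by primer extension and probed with GST-tagged yeast transcription factors at about 100-200 nM. Fluorescent anti-GST detected bound protein, and masliner normalised the scans.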
Chain of UniProt Q05854 (Q05854 whole entry, the tested form may be a part): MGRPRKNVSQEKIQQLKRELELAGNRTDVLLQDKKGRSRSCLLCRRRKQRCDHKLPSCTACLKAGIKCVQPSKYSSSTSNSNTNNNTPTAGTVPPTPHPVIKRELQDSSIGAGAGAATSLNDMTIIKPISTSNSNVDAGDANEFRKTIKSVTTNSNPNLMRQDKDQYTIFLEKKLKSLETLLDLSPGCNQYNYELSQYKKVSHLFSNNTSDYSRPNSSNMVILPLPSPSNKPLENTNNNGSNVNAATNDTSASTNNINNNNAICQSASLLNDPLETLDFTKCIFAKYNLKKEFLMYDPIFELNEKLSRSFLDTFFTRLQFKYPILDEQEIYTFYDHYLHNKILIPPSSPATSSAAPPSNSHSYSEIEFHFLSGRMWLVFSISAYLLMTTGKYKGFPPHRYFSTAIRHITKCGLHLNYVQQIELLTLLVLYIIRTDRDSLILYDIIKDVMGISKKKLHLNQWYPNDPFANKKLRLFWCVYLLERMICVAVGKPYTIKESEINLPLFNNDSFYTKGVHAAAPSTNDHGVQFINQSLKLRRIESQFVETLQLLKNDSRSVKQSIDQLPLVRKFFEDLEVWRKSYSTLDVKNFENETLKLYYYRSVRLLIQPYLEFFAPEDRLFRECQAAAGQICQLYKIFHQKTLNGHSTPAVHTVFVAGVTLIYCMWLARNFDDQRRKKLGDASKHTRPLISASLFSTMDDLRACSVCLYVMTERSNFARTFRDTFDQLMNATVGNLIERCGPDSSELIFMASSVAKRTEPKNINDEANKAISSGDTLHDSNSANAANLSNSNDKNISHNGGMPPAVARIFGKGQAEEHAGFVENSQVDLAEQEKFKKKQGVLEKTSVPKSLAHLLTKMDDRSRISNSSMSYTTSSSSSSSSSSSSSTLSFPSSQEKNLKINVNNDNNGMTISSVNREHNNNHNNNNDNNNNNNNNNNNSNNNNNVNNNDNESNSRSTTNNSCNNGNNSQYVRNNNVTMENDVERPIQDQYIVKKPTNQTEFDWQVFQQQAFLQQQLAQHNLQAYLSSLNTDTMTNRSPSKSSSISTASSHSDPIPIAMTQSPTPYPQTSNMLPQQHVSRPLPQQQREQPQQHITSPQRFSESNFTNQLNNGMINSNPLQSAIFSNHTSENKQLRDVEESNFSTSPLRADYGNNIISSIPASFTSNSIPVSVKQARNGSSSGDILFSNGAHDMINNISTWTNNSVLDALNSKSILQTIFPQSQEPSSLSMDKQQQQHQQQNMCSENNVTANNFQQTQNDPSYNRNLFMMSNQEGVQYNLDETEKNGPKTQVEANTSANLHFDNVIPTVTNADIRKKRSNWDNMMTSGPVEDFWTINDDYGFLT
On to GATGGGGC, for which the “PBM E-score” value worked out at -0.023.

With GACTGGGA, the “PBM E-score” value was 0.0171.

As for GCAGGAGC, the “PBM E-score” value is -0.194.

Turning to CGAACTAA, the “PBM E-score” value amounted to -0.0681.

As for AAACAGAA, the “PBM E-score” value is -0.207.

For GACCGGGA, the “PBM E-score” value was found to be 0.359.

As for CTCGGAGA, the “PBM E-score” value came out at 0.449.

As to GAATGCAA, the “PBM E-score” value was 0.00843.

Regarding GTTCCGCA, the “PBM E-score” value was 0.289.

GATCTCAC: the “PBM E-score” value is 0.0769.

In the case of CGAGAAAA, the “PBM E-score” value was found to be -0.0264.

Take ACGCGGAC: the “PBM E-score” value stood at 0.342.

For the sequence CTGGCGGA, the “PBM E-score” value came out at 0.183.

GAATCGGA: the “PBM E-score” value was determined as 0.409.

For the sequence CCGGATAC, the “PBM E-score” value was determined as 0.384.

Regarding GGTCCGGA, the “PBM E-score” value was determined as 0.446.

Take GGACGGAA: the “PBM E-score” value is 0.337.

Take AAAACTCC: the “PBM E-score” value stood at 0.386.

Consider CCCCGGAC, for which the “PBM E-score” value came to 0.388.

In the case of GGGACAAC, the “PBM E-score” value is -0.104.

Take GGTTCGCA: the “PBM E-score” value is 0.0401.

In the case of CTCCGGCC, the “PBM E-score” value turned out to be 0.455.

TCCCGGCA: the “PBM E-score” value was 0.333.

Take CCGAGTAG: the “PBM E-score” value came to 0.197.

For the sequence AAGGCCGC, the “PBM E-score” value worked out at 0.188.

For the sequence CCCTCGGC, the “PBM E-score” value is 0.207.

Regarding ATAACCTA, the “PBM E-score” value came to -0.148.

Turning to CGGAGCAG, the “PBM E-score” value worked out at 0.417.

CGGGAACA: the “PBM E-score” value amounted to 0.192.

With ACCGGGAA, the “PBM E-score” value is 0.352.

On to AGGAGAAC, for which the “PBM E-score” value is -0.00067.

As for CCTCCAAA, the “PBM E-score” value was determined as -0.14.

In the case of AGCATTGC, the “PBM E-score” value was determined as -0.106.

As for GACCCCGA, the “PBM E-score” value was 0.336.

As for CCGCTTGC, the “PBM E-score” value came to 0.217.

As to GTCACGAA, the “PBM E-score” value was -0.0546.

For the sequence CGGAGCTC, the “PBM E-score” value was found to be 0.441.

For AACTCCCT, the “PBM E-score” value was found to be -0.072.

In the case of CACCGTGC, the “PBM E-score” value is -0.0579.

With CCGGTCCA, the “PBM E-score” value worked out at 0.21.

Regarding CGGAATCA, the “PBM E-score” value was 0.39.

With CTTTACAC, the “PBM E-score” value was found to be 0.022.

As for GCCGGCAA, the “PBM E-score” value was determined as 0.391.

For ACGATGCA, the “PBM E-score” value is -0.0494.

Consider TGGAATAA, for which the “PBM E-score” value was determined as -0.0106.

As for AAGGCCCG, the “PBM E-score” value is 0.128.

As for GTATGGGA, the “PBM E-score” value is -0.174.

Take GACAGGTA: the “PBM E-score” value was -0.0451.

Consider AGCAATCA, for which the “PBM E-score” value came out at -0.118.

As for ATCAGCGG, the “PBM E-score” value was determined as 0.29.

With GAAAGCAA, the “PBM E-score” value is 0.145.

Consider GCCGGCCC, for which the “PBM E-score” value worked out at 0.248.

Consider ATCAGAGA, for which the “PBM E-score” value is -0.213.

Take ACAGGCAA: the “PBM E-score” value amounted to -0.209.

For the sequence ACACCTGG, the “PBM E-score” value was determined as -0.243.

In the case of ACATCCGT, the “PBM E-score” value was determined as 0.162.

Take AACCCCGC: the “PBM E-score” value stood at 0.41.

As to CTCTACTA, the “PBM E-score” value is -0.245.

For ACCTCTCA, the “PBM E-score” value was found to be 0.0413.

For the sequence CTCTGACC, the “PBM E-score” value was -0.148.

For the sequence GTCCGATA, the “PBM E-score” value turned out to be 0.414.

Consider AACGCCGT, for which the “PBM E-score” value is 0.272.

As to AAATCCCA, the “PBM E-score” value was -0.101.

As to TCTCCTCA, the “PBM E-score” value was -0.147.

For CCGTCTCA, the “PBM E-score” value is 0.0735.

AGCCGGTA: the “PBM E-score” value is 0.352.

Turning to AATCCCCA, the “PBM E-score” value is -0.0702.

In the case of CGAGTTAC, the “PBM E-score” value was determined as -0.00574.

On to AAGAGACT, for which the “PBM E-score” value was -0.101.

TCCGAGAA: the “PBM E-score” value was found to be 0.421.

Consider GGCTCCCA, for which the “PBM E-score” value came out at -0.145.

For the sequence TCTCGGAA, the “PBM E-score” value was determined as 0.414.

GTGCCGTA: the “PBM E-score” value is 0.0749.

As for CCCCGGAG, the “PBM E-score” value came to 0.48.

For the sequence ACAGACCA, the “PBM E-score” value was -0.0751.

With ATCCGTAA, the “PBM E-score” value stood at 0.155.

Consider CATTGTCC, for which the “PBM E-score” value stood at 0.314.

For the sequence ACTCCCCT, the “PBM E-score” value was 0.174.

GGACTTAC: the “PBM E-score” value is 0.305.

In the case of AGCGGAAC, the “PBM E-score” value was 0.333.

Regarding TATCCACA, the “PBM E-score” value worked out at -0.144.

Regarding AGAGTCAC, the “PBM E-score” value was -0.333.

Regarding TCCGATAA, the “PBM E-score” value was 0.428.

For ATCCCGTG, the “PBM E-score” value is 0.212.

For CATCCTTC, the “PBM E-score” value turned out to be -0.0925.

As for AACCTAGT, the “PBM E-score” value came to -0.00542.
